From PubChem BioAssay (NCATS)
Values joined by “and” are separate entries in the source; they are usually repeats but may differ in a detail not shown here. Identical values can stand only once. Results filed as inconclusive are left out. Where a structure was tested more than once in an assay, its records may differ in their call. Active and inactive are the calls of the source. Calls follow the shape of the dose curve; as a rule, active = well fitted cell-killing curve with a large enough effect; inconclusive = small, poorly fitted or top-dose-only effect, or effect the other way; inactive = no such curve, though single readings can be large or run the other way.

Test: Viability qHTS for spleen associated tyrosine kinase inhibitor (SYKi) naive MV4-11 cells (AID 1963823); also: nearly all actives have a fitted effect of over 40% in size
Settings: MV4-11 AML viability, CellTiter-Glo luminescence, 72 h; series mostly up to 45 µM; viability (% of control): at the top concentration
From the text: Department of Medicine, Hematology/Oncology
University Hospital Frankfurt, Germany.
Trials have shown promising clinical activity of the selective SYK inhibitor entospletinib in patients with high expressing HOXA9/MEIS1 acute leukemias. As the development of resistance mechanisms is a common problem in the use of targeted drugs, we performed a chemical library screen to identify drug sensitivities in SYK inhibitor resistant AML cells. […] Glucocorticoids are potent immunosuppressants which work in part by inhibiting the transcription of cytokine genes.
Described herein is a viability screen to look for activity in the SYK inhibitor naive cell line against four NCATS compound libraries (MIPE 5.0, NPC, NPACT, and Kinase) totaling 11372 compounds. Active hits were reacquired for confirmation and further secondary assay testing.
SEQUENCE No. (e.g., 1, 2, 3, etc.); […] (e.g., Cells, Incubation, Reagent, etc.); VALUE; DESCRIPTION.
1; Media; 2uL; white, solid-bottom Corning assay plate.
2; Compounds; 23nL; Echo acoustic dispenser.
3; Cell; 5uL; 500 cells per well.
4: Incubation; 72hr; 37 C, 5% CO2, 95% humidity.
5; Reagent; 3uL; CellTiter-Glo reagent (Promega).
6; Incubation; 10min; room temperature.
7; Detection; Luminescence; ViewLux plate reader (PerkinElmer).
NOTES (numbers refer to Sequence numbers above
1. Quantitative high-throughput screening (qHTS) of small molecule compounds was conducted on naive SYKi MV4-11 cell line.
2. Twenty-three nanoliter of small molecule compounds were added to each assay plates using the Echo acoustic dispenser (Beckman Coulter).
3. Cells were seeded into the assay plates at a final density of 500 cells in 5uL of media per well using the Multi-drop Combi dispenser.
4. Plates were covered with stainless steel gasketed lids and incubated for 72 hours at standard cell culture conditions.
5. Viability was assessed by adding 3uL of CellTiter-Glo detection reagent (Promega).
6. Plates were covered with gasket lids and incubated for 10 minutes at room temperature.
7. Luminescence was measured on a ViewLux plate reader (PerkinElmer).
Potency is read from the fitted curve at half-maximal effect.

Row | Structure (SMILES) | Potency | viability (% of control)
1 | C=C1[C@H](CO)[C@@H](O)C[C@@H]1n1cnc2c(=O)[nH]c(N)nc21 | inactive and 16.4 µM (active) | 
2 | C[C@@H](Nc1cc(NS(=O)(=O)N2CCC2)nc(SCc2cccc(F)c2F)n1)[C@@H](O)CO |  | 86.8% (inactive)
3 | COc1cc(C)c(/C=C/C(C)=C/C=C/C(C)=C/C(=O)O)c(C)c1C | 2.35 µM (active) | 
4 | CC(=O)OC1C(CO)OC(O[C@H]2[C@H](OC(=O)[C@]34CCC(C)(C)C[C@H]3C3=CCC5[C@@]6(C)CC[C@H](O[C@@H]7O[C@H](C(=O)O)[C@@H](O)[C@H](O[C@@H]8OC[C@@H](O)[C@H](O)[C@H]8O)[C@H]7O[C@@H]7O[C@H](CO)[C@H](O)[C@H](O)[C@H]7O)[C@@](C)(C=O)C6CC[C@@]5(C)[C@]3(C)C[C@H]4O)O[C@H](C)[C@H](OC3OC(C)C(OC4OCC(O)C(O)C4O)C(O)C3O)[C@@H]2O)C(O)C1O (stereo not given in full) |  | 87.3% [at 9.25 µM] (inactive)
5 | CC(=O)N(c1onc(C)c1C)S(=O)(=O)c1ccc(N)cc1 |  | 79.4% (inactive)
6 | O=c1[nH]c(=O)n([C@H]2C[C@H](O)[C@@H](CO)O2)cc1C(F)(F)F | 2.11 µM (active) and 1.66 µM (active) | 
7 | CN(C)Cc1ccc(S(=O)(=O)n2ccc(/C=C/C(=O)NO)c2)cc1 | 3.32 µM (active) | 
8 | CCCCC(CC)CNC(=O)CC(C)OC(=O)CCC(=O)O (stereo not given) |  | 76.2% (inactive)
9 | CC(=O)CCC1=C(C)C(O[C@@H]2O[C@H](CO)[C@@H](O)[C@H](O)[C@H]2O)C(O)CC1(C)C (stereo not given in full) |  | 76.4% (inactive)
10 | NC/C=C/C(=O)O |  | 72.7% (inactive)
11 | c1nc2nc(Nc3ccc(N4CCOCC4)cc3)nc(NC3CCCCC3)c2[nH]1 | 224 nM (active) and 209 nM (active) | 
12 | C[C@@H]1C[C@H](N)C[C@H](c2ccncc2NC(=O)c2ccc(F)c(-c3c(F)cccc3F)n2)C1 | 1.18 µM (active) | 
13 | NC(N)=NC(N)=NCCc1ccccc1 | 11.8 µM (active) | 
14 | CCC1CC2C(C)=CC3CCCCC3C2(C)C2(OC(=O)C(C)(O)OC2=O)O1 (stereo not given) | 12.8 µM (active) | 
15 | CC(C)(O)C1CC=C(C(=O)OC[C@H]2O[C@@H](Oc3cc(C(=O)O)cc(O)c3O)[C@H](O)[C@@H](O)[C@@H]2O)CC1 (stereo not given in full) |  | 85.6% [at 17.3 µM] (inactive)
16 | CN1CCc2c(c3ccccc3n2Cc2ccc(C(=O)NO)cc2)C1 | 26.3 µM (active) | 
17 | COc1cc(CCc2ccc(OCC=C(C)C)cc2)cc(OC)c1OC | 14.3 µM (active) | 
18 | CC(C)=CCNc1ncnc2c1ncn2[C@@H]1O[C@H](CO)[C@@H](O)[C@H]1O | 0.82 µM (active) | 
19 | CCC(C(=O)NC(=O)NC(C)=O)c1ccccc1 (stereo not given) |  | 107% (inactive)
20 | Nc1ccccc1NC(=O)c1ccc(CNc2nccc(-c3cccnc3)n2)cc1 | 0.291 µM (active) | 

Row | Structure (SMILES) | Potency | viability (% of control)
21 | CC12CC34CC(O)C5C(CO)(CO)CC(=O)CC5(C)C3CC1C2C4 (stereo not given) |  | 91.9% (inactive)
22 | CC[C@]1(O)CC2CN(CCc3c([nH]c4ccccc34)[C@@](C(=O)OC)(c3cc4c(cc3OC)N(C)[C@H]3[C@@](O)(C(=O)OC)[C@H](OC(C)=O)[C@]5(CC)C=CCN6CC[C@]43[C@@H]65)C2)C1 (stereo not given in full) | 0.0332 µM (active) | 
23 | CN1c2cc(O)c(N=NC(N)=O)cc2CC1S(=O)(=O)O (stereo not given) |  | 80.8% (inactive)
24 | CCOC(=O)C(O)c1ccccc1 (stereo not given) |  | 96% (inactive)
25 | CC1(C)CC[C@]23CO[C@@]4(CCC5[C@@]6(C)CC[C@H](O[C@@H]7OC[C@H](O[C@@H]8O[C@H](CO)[C@@H](O)[C@H](O)[C@H]8O)[C@H](O)[C@H]7O[C@@H]7O[C@H](CO)[C@@H](O[C@@H]8O[C@H](CO)[C@@H](O)[C@H](O)[C@H]8O)[C@H](O)[C@H]7O)[C@@](C)(CO)C6CC[C@@]5(C)[C@]4(C)C[C@H]2OC2OCC(O)C(O)C2O)C3C1 (stereo not given in full) | 1.95 µM (active) | 
26 | Cc1cn(-c2cc(NC(=O)c3ccc(C)c(Nc4nccc(-c5cccnc5)n4)c3)cc(C(F)(F)F)c2)cn1 | inactive and 2.35 µM (active) | 
27 | CCCc1nc2c(C)cc(-c3nc4ccccc4n3C)cc2n1Cc1ccc(-c2ccccc2C(=O)O)cc1 | 750 nM (active) and inactive | 
28 | C[C@]12C[C@@H](O)[C@@H]3C[C@@]1(O[C@@H]1O[C@H](CO)[C@@H](O)[C@H](O)[C@H]1O)[C@]3(COC(=O)c1ccccc1)C(=O)O2 |  | 65.3% [at 17.3 µM] (inactive)
29 | CC(N)C1CCC(C(=O)Nc2ccncc2)CC1 (stereo not given) |  | 65.8% (inactive)
30 | c1ccc2c(Nc3nnc(-c4ccncc4)s3)cccc2c1 |  | 59.5% (inactive)
31 | C[C@@H](NCc1cc2ccccc2[nH]1)c1cccc2ccccc12 | 6.61 µM (active) | 
32 | O=C1OC(OC(=O)c2cccnc2Nc2cccc(C(F)(F)F)c2)c2ccccc21 (stereo not given) |  | 75.8% (inactive)
33 | O=S1(=O)CCN(Cc2cc(NCC3CCOCC3)c3[nH]c(-c4ccccc4)cc3c2)CC1 |  | 3.26% (inactive)
34 | Brc1c(NC2=NCCN2)ccc2nccnc12 |  | 78.4% (inactive)
35 | C[C@@]1(c2ncncc2F)NC(=O)c2cc(-c3cn[nH]c3)ccc21 | 16.6 µM (active) | 
36 | C[C@@H]1CN(CC(=O)Nc2ccc3c(c2)Cc2cccc(-c4cc(=O)cc(N5CCOCC5)o4)c2S3)C[C@H](C)O1 | 8.33 µM (active) | 
37 | CC1=C2C(=O)O[C@@H](c3ccoc3)[C@]2(C)CCC1 |  | 73.7% (inactive)
38 | COc1ccc(O[C@@H]2O[C@H](CO)[C@@H](O)[C@H](O)[C@H]2O)cc1OC |  | 76.7% (inactive)
39 | C[C@@H]1C(=O)O[C@H]2CC34[C@H]5C[C@@H](C(C)(C)C)C36[C@@H](OC(=O)[C@@H]6O)O[C@@]4(C(=O)O5)[C@]21O (stereo not given in full) |  | 82% [at 17.3 µM] (inactive)
40 | Cc1ccc(C(=O)Nc2ccc(CN3CCN(C)CC3)c(C(F)(F)F)c2)cc1C#Cc1cnc2[nH]ncc2c1 |  | 1.85% (inactive)
